Measured values as given in PMC7862700, “An all-to-all approach to the identification of sequence-specific readers for epigenetic DNA modifications on cytosine”.

How the values were obtained:
Assay in all cases: DAPPL (digital affinity profiling via proximity ligation, sequencing); 10 mM Tris-HCl pH 7.5, 50 mM NaCl, 1 mM DTT, 4% glycerol, room temperature, 30 min; GST-TFs on glutathione beads, 16-mer random dsDNA library, 0.1% formaldehyde crosslink after washing; high values mean tight binding
[1] = biological target: T1, FEV (Homo sapiens, UniProt Q99581 1-238); settings: protein: recombinant; tags: N-terminal GST; dsDNA, one strand shown
T1 sequence: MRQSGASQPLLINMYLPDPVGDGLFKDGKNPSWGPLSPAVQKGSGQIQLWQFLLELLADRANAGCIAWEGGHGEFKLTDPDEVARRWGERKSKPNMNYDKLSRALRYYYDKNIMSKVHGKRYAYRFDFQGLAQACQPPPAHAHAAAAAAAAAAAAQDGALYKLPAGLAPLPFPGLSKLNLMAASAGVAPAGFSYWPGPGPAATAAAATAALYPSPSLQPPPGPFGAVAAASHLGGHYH
Method in brief: (§1)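 After expression in yeast as GST fusions, human transcription factors were bound to glutathione beads, DNA-barcoded and mixed with a tag-only sample. The pools were incubated with 200 nmole of a 16-mer random double-stranded DNA library in Tris/NaCl/DTT/glycerol buffer (30 min, room temperature), washed and crosslinked with 0.1% formaldehyde. Proximity ligation with BsaI/T4 ligase ran for 1 h at 37 °C, before PCR amplification and sequencing on an Illumina NextSeq500. Binding signal is a hexamer's read frequency for a factor divided by its frequency for the tag-only sample.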

[2] = biological target: ETV5 (Homo sapiens, UniProt P41161 1-510); settings: protein: recombinant; tags: N-terminal GST; dsDNA, one strand shown
Method in brief: as §1

[3] = biological target: HSF1 (Homo sapiens, UniProt Q00613 1-529); settings: protein: recombinant; tags: N-terminal GST; chain copies: 3; dsDNA, one strand shown
Method in brief: as §1

[4] = biological target: T2, SPIC (Homo sapiens, UniProt Q8N5J4 1-248); settings: protein: recombinant; tags: N-terminal GST; dsDNA, one strand shown
T2 sequence: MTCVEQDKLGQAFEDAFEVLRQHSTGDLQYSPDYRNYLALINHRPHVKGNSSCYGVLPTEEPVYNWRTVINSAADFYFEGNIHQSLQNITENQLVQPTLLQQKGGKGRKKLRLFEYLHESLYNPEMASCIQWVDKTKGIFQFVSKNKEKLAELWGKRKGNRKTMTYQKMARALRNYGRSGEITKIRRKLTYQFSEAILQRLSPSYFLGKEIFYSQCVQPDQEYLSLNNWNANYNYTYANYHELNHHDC
Method in brief: as §1

[5] = biological target: ELF4 (Homo sapiens, UniProt Q99607 1-663); settings: protein: recombinant; tags: N-terminal GST; dsDNA, one strand shown
Method in brief: as §1

[6] = biological target: T3, ELK4 (Homo sapiens, UniProt P28324-2 1-405); settings: protein: recombinant; tags: N-terminal GST; dsDNA, one strand shown
T3 sequence: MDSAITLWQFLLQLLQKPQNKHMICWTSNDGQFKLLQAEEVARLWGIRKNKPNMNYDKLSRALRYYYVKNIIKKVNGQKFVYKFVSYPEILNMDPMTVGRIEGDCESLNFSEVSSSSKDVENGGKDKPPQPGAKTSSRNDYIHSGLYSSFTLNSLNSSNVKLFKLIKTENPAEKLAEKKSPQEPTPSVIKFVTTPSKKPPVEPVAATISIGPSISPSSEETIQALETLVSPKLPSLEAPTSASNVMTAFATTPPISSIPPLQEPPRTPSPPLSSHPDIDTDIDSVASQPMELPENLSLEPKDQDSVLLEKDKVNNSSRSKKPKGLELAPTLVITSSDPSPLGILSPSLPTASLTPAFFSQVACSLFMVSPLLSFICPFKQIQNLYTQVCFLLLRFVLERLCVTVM
Method in brief: as §1

[7] = biological target: T4, ETV2 (Homo sapiens, UniProt O00321 1-342); settings: protein: recombinant; tags: N-terminal GST; dsDNA, one strand shown
T4 sequence: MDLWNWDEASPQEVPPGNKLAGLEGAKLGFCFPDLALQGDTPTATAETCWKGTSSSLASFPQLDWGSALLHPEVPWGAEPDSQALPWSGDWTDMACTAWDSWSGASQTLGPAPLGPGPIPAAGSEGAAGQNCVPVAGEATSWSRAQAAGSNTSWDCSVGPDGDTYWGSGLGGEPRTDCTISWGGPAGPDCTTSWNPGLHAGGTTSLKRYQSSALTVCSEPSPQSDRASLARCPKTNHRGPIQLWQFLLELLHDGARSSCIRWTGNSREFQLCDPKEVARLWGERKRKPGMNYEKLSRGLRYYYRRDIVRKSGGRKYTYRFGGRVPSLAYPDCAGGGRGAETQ
Method in brief: as §1

[8] = biological target: T5, ELF3 (Homo sapiens, UniProt P78545 1-371); settings: protein: recombinant; tags: N-terminal GST; dsDNA, one strand shown
T5 sequence: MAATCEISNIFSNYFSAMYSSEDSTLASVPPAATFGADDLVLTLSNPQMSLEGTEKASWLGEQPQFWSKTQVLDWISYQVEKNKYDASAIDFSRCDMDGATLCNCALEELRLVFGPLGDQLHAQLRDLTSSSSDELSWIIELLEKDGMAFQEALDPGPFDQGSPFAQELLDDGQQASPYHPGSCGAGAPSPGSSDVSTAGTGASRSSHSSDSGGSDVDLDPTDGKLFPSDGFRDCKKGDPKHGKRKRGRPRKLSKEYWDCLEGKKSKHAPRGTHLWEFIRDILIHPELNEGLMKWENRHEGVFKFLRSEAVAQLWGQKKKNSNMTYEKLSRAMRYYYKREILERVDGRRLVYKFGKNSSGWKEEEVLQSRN
Method in brief: as §1

[9] = biological target: CRX (Homo sapiens, UniProt O43186 1-299); settings: protein: recombinant; tags: N-terminal GST; dsDNA, one strand shown
Method in brief: as §1

[10] = biological target: ETV1 (Homo sapiens, UniProt P50549 1-477); settings: protein: recombinant; tags: N-terminal GST; dsDNA, one strand shown
Method in brief: as §1

[11] = biological target: T6, ERF (Homo sapiens, UniProt P50548 1-548); settings: protein: recombinant; tags: N-terminal GST; dsDNA, one strand shown
T6 sequence: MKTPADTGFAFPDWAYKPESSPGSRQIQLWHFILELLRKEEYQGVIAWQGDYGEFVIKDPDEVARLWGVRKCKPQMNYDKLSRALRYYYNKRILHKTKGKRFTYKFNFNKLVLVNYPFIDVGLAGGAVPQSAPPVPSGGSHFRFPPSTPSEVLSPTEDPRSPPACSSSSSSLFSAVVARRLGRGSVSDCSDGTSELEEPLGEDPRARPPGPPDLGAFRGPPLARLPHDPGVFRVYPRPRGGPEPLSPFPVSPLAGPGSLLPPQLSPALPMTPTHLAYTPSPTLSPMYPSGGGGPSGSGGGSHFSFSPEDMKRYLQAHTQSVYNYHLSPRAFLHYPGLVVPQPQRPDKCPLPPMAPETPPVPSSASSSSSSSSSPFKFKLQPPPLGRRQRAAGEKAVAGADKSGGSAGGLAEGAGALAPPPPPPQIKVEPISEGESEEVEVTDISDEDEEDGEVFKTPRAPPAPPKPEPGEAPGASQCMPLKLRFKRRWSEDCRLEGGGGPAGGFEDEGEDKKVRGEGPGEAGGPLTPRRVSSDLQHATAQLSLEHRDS
Method in brief: as §1

[12] = biological target: T7, ETV3L (Homo sapiens, UniProt Q6ZN32 1-361); settings: protein: recombinant; tags: N-terminal GST; dsDNA, one strand shown
T7 sequence: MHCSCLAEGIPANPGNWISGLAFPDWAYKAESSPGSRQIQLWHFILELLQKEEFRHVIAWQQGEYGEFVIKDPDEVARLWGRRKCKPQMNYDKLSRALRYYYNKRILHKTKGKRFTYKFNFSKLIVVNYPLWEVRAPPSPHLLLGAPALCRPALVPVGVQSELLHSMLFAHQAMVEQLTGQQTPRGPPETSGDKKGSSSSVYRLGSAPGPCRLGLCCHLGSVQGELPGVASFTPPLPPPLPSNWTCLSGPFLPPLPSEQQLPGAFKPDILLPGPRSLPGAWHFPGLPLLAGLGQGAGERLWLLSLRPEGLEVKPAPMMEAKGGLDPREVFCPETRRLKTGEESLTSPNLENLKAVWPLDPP
Method in brief: as §1

[13] = biological target: T8, ETS2 (Homo sapiens, UniProt P15036 1-469); settings: protein: recombinant; tags: N-terminal GST; dsDNA, one strand shown
T8 sequence: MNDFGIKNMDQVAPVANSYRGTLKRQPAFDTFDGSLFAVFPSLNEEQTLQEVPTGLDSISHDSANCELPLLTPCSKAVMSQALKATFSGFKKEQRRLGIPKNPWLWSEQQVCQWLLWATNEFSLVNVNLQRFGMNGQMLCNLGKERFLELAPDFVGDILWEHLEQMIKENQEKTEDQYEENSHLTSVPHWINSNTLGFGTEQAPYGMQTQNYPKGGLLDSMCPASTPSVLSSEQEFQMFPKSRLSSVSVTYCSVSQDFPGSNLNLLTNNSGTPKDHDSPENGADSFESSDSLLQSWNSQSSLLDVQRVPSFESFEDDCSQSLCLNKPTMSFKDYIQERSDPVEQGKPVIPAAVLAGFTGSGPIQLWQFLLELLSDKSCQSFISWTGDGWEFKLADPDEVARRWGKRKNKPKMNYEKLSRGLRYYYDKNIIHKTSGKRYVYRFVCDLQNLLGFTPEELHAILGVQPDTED
Method in brief: as §1

[14] = biological target: T9, SPDEF (Homo sapiens, UniProt O95238 1-335); settings: protein: recombinant; tags: N-terminal GST; dsDNA, one strand shown
T9 sequence: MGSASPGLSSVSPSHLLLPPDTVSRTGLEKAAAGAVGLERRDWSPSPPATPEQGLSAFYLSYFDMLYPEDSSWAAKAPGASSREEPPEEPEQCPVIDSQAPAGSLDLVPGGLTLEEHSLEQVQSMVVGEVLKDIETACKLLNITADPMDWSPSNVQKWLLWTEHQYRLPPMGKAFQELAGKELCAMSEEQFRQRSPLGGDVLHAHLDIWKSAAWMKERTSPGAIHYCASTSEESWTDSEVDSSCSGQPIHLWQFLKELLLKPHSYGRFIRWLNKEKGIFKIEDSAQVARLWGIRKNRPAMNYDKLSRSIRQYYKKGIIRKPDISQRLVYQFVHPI
Method in brief: as §1

[15] = biological target: T10, ETV7 (Homo sapiens, UniProt Q9Y603 1-341); settings: protein: recombinant; tags: N-terminal GST; dsDNA, one strand shown
T10 sequence: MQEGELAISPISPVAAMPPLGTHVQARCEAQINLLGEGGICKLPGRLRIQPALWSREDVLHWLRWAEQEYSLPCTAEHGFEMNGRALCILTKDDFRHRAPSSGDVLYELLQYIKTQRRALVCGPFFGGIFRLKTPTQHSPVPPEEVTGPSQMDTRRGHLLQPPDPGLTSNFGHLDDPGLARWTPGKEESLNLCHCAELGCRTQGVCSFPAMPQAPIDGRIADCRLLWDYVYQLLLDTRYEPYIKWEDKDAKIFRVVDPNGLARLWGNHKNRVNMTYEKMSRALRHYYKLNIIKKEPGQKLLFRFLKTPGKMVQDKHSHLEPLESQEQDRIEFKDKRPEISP
Method in brief: as §1

[16] = biological target: T11, ELF5 (Homo sapiens, UniProt Q9UKW6-2 1-255); settings: protein: recombinant; tags: N-terminal GST; dsDNA, one strand shown
T11 sequence: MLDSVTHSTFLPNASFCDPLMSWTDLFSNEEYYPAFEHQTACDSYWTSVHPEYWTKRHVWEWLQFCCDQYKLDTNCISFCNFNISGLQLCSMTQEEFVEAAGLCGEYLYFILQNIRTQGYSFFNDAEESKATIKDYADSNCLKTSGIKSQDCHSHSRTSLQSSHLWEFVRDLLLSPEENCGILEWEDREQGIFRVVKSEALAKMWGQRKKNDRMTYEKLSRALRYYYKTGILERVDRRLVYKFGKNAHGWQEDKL
Method in brief: as §1

[17] = biological target: T12, ETV3 (Homo sapiens, UniProt P41162-2 1-143); settings: protein: recombinant; tags: N-terminal GST; dsDNA, one strand shown
T12 sequence: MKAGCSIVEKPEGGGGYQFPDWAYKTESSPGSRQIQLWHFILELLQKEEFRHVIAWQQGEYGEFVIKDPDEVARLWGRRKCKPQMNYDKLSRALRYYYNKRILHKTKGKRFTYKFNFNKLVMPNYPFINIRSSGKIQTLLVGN
Method in brief: as §1

[18] = biological target: ETV6 (Homo sapiens, UniProt P41212 1-452); settings: protein: recombinant; tags: N-terminal GST; dsDNA, one strand shown
Method in brief: as §1

ELF4, sequence (Q99607 whole entry): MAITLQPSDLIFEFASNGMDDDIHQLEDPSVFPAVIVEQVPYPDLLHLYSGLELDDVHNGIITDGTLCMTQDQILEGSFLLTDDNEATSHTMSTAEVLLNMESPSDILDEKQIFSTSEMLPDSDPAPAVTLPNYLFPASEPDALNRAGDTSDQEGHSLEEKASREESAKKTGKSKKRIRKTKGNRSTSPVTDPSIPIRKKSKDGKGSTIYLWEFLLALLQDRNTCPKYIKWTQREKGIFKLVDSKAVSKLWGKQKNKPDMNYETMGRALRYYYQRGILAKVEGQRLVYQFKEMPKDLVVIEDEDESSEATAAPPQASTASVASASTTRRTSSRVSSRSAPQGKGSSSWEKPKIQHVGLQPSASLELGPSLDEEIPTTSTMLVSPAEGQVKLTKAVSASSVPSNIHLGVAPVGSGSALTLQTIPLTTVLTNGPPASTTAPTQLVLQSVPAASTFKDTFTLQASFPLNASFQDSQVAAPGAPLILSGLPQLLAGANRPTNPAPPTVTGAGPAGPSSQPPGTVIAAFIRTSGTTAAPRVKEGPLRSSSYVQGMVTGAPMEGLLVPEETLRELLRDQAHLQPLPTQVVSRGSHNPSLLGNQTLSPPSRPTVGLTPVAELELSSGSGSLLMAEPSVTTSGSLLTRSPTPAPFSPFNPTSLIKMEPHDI
ETV5, sequence (P41161 whole entry): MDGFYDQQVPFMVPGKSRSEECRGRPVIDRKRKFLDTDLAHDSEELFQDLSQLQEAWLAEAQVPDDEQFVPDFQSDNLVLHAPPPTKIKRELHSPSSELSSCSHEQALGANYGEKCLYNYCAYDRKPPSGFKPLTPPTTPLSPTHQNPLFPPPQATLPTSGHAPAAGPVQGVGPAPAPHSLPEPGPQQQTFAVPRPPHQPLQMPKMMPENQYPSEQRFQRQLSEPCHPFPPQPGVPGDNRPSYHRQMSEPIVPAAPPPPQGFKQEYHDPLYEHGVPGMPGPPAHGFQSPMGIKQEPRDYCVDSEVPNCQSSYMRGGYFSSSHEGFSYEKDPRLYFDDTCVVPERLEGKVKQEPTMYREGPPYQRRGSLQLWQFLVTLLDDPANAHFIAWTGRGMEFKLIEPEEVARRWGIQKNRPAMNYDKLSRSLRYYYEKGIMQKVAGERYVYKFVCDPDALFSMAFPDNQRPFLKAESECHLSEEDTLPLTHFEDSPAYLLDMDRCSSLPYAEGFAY
CRX, sequence (O43186 whole entry): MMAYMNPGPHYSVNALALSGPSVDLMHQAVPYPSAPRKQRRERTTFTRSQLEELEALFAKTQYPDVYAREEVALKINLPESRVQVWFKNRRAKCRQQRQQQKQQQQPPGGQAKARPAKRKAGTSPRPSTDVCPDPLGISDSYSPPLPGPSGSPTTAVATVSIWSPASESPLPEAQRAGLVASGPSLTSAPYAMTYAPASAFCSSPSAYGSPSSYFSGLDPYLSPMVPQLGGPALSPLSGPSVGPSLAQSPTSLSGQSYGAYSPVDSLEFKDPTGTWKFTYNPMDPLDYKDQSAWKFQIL
ETV1, sequence (P50549 whole entry): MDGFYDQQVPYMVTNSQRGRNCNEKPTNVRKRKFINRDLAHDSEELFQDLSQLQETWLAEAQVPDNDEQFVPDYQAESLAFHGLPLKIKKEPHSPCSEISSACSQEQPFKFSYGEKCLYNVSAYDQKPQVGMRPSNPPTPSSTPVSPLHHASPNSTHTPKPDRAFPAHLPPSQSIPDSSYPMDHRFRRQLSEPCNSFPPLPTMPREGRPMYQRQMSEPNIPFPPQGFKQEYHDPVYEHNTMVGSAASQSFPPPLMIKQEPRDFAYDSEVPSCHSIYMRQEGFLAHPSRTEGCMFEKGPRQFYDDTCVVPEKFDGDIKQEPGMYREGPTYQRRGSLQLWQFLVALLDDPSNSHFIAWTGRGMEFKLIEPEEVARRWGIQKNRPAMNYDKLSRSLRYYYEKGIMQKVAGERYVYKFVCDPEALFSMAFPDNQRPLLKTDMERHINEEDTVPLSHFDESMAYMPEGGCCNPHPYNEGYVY
HSF1, sequence (Q00613 whole entry): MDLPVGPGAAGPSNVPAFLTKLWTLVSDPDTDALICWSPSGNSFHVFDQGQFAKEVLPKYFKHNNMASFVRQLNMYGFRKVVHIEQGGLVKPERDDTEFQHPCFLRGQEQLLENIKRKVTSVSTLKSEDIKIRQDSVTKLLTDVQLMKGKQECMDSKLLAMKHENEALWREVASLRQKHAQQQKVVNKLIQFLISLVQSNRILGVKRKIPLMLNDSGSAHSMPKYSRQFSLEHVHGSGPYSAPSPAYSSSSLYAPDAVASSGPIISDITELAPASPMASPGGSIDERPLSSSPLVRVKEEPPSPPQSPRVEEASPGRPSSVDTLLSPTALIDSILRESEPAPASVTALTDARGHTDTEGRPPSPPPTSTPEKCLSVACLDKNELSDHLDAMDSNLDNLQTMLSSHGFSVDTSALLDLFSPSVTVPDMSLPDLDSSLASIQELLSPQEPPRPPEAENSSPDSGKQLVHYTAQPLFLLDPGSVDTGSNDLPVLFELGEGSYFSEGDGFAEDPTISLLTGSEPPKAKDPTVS
ETV6, sequence (P41212 whole entry): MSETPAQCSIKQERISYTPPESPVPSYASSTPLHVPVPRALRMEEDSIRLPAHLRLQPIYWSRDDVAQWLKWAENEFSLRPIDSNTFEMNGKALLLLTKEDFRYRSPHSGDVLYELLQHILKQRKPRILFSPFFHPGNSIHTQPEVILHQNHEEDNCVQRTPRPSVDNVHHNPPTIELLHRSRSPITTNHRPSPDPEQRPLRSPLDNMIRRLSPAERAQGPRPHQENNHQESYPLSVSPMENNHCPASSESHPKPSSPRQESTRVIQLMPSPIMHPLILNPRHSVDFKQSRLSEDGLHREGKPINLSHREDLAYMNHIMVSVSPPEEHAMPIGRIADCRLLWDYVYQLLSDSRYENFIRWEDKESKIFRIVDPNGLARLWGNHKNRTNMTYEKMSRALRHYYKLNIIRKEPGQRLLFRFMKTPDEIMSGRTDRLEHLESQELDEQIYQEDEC

TTCCAA was tested, and the binding signal [1] was 1.26 fold enrichment (6-mer frequency, TF over GST control), the binding signal [2] was 1.18 fold enrichment (6-mer frequency, TF over GST control) and the binding signal [3] was 1.47 fold enrichment (6-mer frequency, TF over GST control). For the same sequence, the binding signal [4] was 1.31 fold enrichment (6-mer frequency, TF over GST control), the binding signal [5] was 1.27 fold enrichment (6-mer frequency, TF over GST control) and the binding signal [6] was 1.31 fold enrichment (6-mer frequency, TF over GST control). The binding signal [7] was 1.29 fold enrichment (6-mer frequency, TF over GST control), the binding signal [8] was 1.16 fold enrichment (6-mer frequency, TF over GST control) and the binding signal [9] was 1.39 fold enrichment (6-mer frequency, TF over GST control). The binding signal [10] was 1.21 fold enrichment (6-mer frequency, TF over GST control), the binding signal [11] was 1.27 fold enrichment (6-mer frequency, TF over GST control) and the binding signal [12] was 1.3 fold enrichment (6-mer frequency, TF over GST control). The binding signal [13] was 1.25 fold enrichment (6-mer frequency, TF over GST control), the binding signal [14] was 1.29 fold enrichment (6-mer frequency, TF over GST control) and the binding signal [15] was 1.27 fold enrichment (6-mer frequency, TF over GST control). For the same sequence, the binding signal [16] was 1.21 fold enrichment (6-mer frequency, TF over GST control), the binding signal [17] was 1.22 fold enrichment (6-mer frequency, TF over GST control) and the binding signal [18] was 1.29 fold enrichment (6-mer frequency, TF over GST control).
